Marburg entry inh: qHTS for inhibitors of binding or entry into cells for Marburg Virus | Marburg virus pseudotyped entry inhibition, cell reporter | Potency, µM (doses to about 37.8 µM), without a hit: at the highest dose activity change, negative = inhibition, most hits filed as inhibitors | 300,000 tested, 1.8% active | AID 540276, 2011; calls by dose curve; tested in HEK293 cells; further: potency means the concentration at half of the fitted maximal effect; on the % scale 0 is the no-effect control and ±100 the full control effect
CHX counter: Cycloheximide Counterscreen for Small Molecule Inhibitors of Shiga Toxin; cell reporter, cycloheximide protein synthesis inhibition counterscreen; max response, %; 300,000 tested, 12% active; AID 2314, 2010; in the data active means max response mostly above about 13%, no sharp cut-off; inactive means mostly below about 14%; further: read at 38.3 µM for the half of the compounds with a filed dose; 0% is about no effect
LASV entry inh: qHTS for Inhibitors of binding or entry into cells for Lassa Virus | AID 540256, 2011 | Potency, µM (highest dose often 37.9 µM), inactives show at the top dose activity change, negative = inhibition, usual class: inhibitors | Lassa virus pseudotype entry inhibition, cell reporter | 300,000 tested, 1.2% active; calls by dose curve; tested in HEK293 cells; further: potency means the concentration at half of the fitted maximal effect; on the % scale 0 is the no-effect control and ±100 the full control effect; nearly all actives have a fitted effect of over 50% in size
Pf growth 96h: Primary qHTS for delayed death inhibitors of the malarial parasite plastid, 96 hour incubation | 320,000 tested, 6.9% active | Potency, µM (series often up to 28.7 µM), inactives show at the highest dose activity change, negative = inhibition, most hits filed as inhibitors | P. falciparum luciferase reporter growth, 96 h; further: potency means the concentration at half of the fitted maximal effect; on the % scale 0 is the no-effect control and ±100 the full control effect
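Plates of compound plus infected erythrocytes (2% hematocrit, 0.05% parasitemia final) incubate 96 hours, 37 C, 5% CO2. Detection reagent added; reduced luminescence from the parasites' luciferase reporter flags inhibition.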
Shiga toxin inh: A qHTS for Small Molecule Inhibitors of Shiga Toxin. Vero cells, Shiga toxin protein synthesis inhibition reporter. inhibition, % at 38.7 µM. 290,000 tested, 9.2% active. AID 2315, 2010; in the data active means inhibition mostly above about 28%, no sharp cut-off; inactive means mostly below about 43%; further: 0% is about no effect
Pf growth 48h: Primary qHTS for delayed death inhibitors of the malarial parasite plastid, 48 hour incubation; 310,000 tested, 5.9% active; Potency, µM (highest dose often 28.7 µM), inactives show top-dose activity change, negative = inhibition, most hits filed as inhibitors; P. falciparum luciferase growth in erythrocytes, 48 h; further: potency means the concentration at half of the fitted maximal effect; on the % scale 0 is the no-effect control and ±100 the full control effect
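Parasite viability was followed by luminescence of a genomically integrated firefly luciferase. Cultures held 0.1% parasitemia at 2% hematocrit (final), incubated under 5% CO2 at 37 C.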
Numbers without * were called inactive; i = inactive; ? = inconclusive; . = not tested or not shown; [ ] = another dose, or the depositor's remark. Shown are actives, neighbours in structure and some others; about 19% of the full set was active somewhere. Unless noted, the call rests on the fitted dose curve; in most records, active means well fitted inhibition curve with a large enough effect; inconclusive means small, poorly fitted or top-dose-only effect, or another doubt; inactive means no such curve, though single readings can be large or run the other way.

SMILES	Marburg entry inh	CHX counter	LASV entry inh	Pf growth 96h	Shiga toxin inh	Pf growth 48h
Cc1c(CC(=O)N[C@H](C(=O)O)C(C)C)c(=O)oc2cc3c(cc12)CCC(C)(C)O3	?	67*	?	261%	98*	139%
Cc1ccc(NC2=Nc3ccccc3CC2)cc1	7.9µM*	11*	?	7%	32	-39%
Cc1csc2c(N3CCC(C(=O)O)CC3)ncnc12	.	6	.	63%	-1	0%
CSc1ccccc1NC(=O)Cn1nnc(-c2ccc(S(C)(=O)=O)cc2)n1	3%	-1	-3%	56%	4	-2%
COc1cccc(CNC(=O)CCC(=O)n2ncc3cc(C)ccc32)c1OC	.	4	.	?	-1	49%
COc1cc(C2Nc3ccc4ccccc4c3C3=C2C(=O)CC(C)(C)C3)ccc1OC(C)C(=O)O (stereo not given)	?	13	-7%[46.1 µM]	?	29	1.7µM*
CCOC(=O)/C(C#N)=C/c1c(N2CCN(c3ccc(OC)cc3)CC2)nc2c(C)cccn2c1=O	?	2	?	12µM*	2	9.3µM*
COc1ccc(CNC(=O)CCc2nc3cccnc3n2Cc2ccc(OC)cc2)cc1	8%[46.1 µM]	.	14%[46.1 µM]	.	.	.
CN1CCN(CCCNC(=O)c2cn(C)c3ccc(S(=O)(=O)N(C)C)cc3c2=O)CC1	.	-1	.	?	2	.
COc1ccc(C2C=C(c3cccs3)Nc3nc(CCCO)nn32)cc1 (stereo not given)	8%	15	.	19%	93	0%
CCOc1ccccc1NC(=O)C1CCN(S(=O)(=O)c2ccc(Br)cc2)CC1	.	.	11%[46.1 µM]	.	.	.
CCOC(=O)Cn1c2c(c(=N)c3c1CCC3)CCCC2	-3%	-6	-19%	0.19µM*	-5	?
CC(=O)Nc1ccc(NC(=S)NC(=O)c2cc3ccccc3o2)cc1	-4%	-3	-6%	31%	19	4%
c1ccc(CN2CCC(Nc3nc(-c4cccs4)nc4ccccc34)CC2)cc1	12µM*	-4	?	5.2µM*	2	5.2µM*
COc1ccc(-c2nn(-c3ccccc3)cc2/C=C/C(=O)N2CCOCC2)cc1OC	?	0	7%[46.1 µM]	?	60	?
CCOC(=O)c1c(NC(=O)C2CC2)sc2c1CC(C)(C)OC2	0%[46.1 µM]	-3	9%[46.1 µM]	-4%	15	12µM*
CC(=O)C(C)Oc1ccc(Cc2ncc(C(F)(F)F)cc2Cl)cc1 (stereo not given)	-17%[46.1 µM]	-1	.	?	11	?
O=C(Cc1cccs1)N1CCN(C(=O)C2CCCO2)CC1 (stereo not given)	1%	-1	6%	.	4	9%
O=C(NCc1ccccc1)c1ccc(CN2CCC(Cc3ccccc3)CC2)cc1	.	-4	.	-4%	-1	13µM*
CCOC(=O)c1c(-c2ccccc2)csc1NC(=O)c1cc2ccccc2oc1=O	23%	-4	-2%	13µM*	-3	12%
O=C(CSc1ncnc2c1oc1ccccc12)Nc1ccccc1F	.	-1	.	8%	-14	.
O=C(Nc1nc2ccccc2s1)Nc1ccc(F)cc1F	?	53*	-15%[46.1 µM]	-17%	72*	107%
COc1cc(/C=N/NC(=O)c2ccccc2O)ccc1OCC(=O)Nc1ccccc1	.	15*	.	-23%	19	?
Cc1ccnc(NC(=O)CC(NC(=O)c2ccccc2Cl)c2ccccc2)c1 (stereo not given)	19%	.	2%	292%	.	133%
Cc1ccsc1/C=N/NC(=O)c1ccccn1	?	62*	?	24%	47*	180%
SMILES	Marburg entry inh	CHX counter	LASV entry inh	Pf growth 96h	Shiga toxin inh	Pf growth 48h
O=C(OCc1cncs1)c1ccccc1Cl	27%[46.1 µM]	13	-1%[46.1 µM]	41%	17	3%
Oc1cccc(/C=N/Nc2cc(N3CCOCC3)nc(N3CCOCC3)n2)c1	2.6µM*	19*	?	-27%	-2	-28%
C=C1[C@@H](OC(C)=O)CC[C@]2(C)[C@@H]1C[C@@H]1C[C@H](OC(C)=O)C(C)=C([C@@H](OC(C)=O)[C@@H]2OC(C)=O)C1(C)C	.	-1	.	7.4µM*	-8	6.6µM*
C/C(=N\NC(=S)NCCc1ccccc1)c1ccc(Cl)cc1	-15%	7	?	-11%	27	?
CCC1=C(OC(=O)N(CC)CC)N2C(=O)OC(=NCC3CC3)[C@]2(Cc2ccccc2)[C@H]2C1=CC[C@H]1C(=O)N(c3ccccc3)C(=O)[C@H]12	.	-4	.	2.9µM*	-3	2.6µM*
COc1cc(C(=O)Nc2sc3c(c2C(=O)O)CCC3)cc(OC)c1OC	?	-3	?	4%	25	-3%
COC(=O)C1=CN(c2ccc(OC)cc2)C=C(C(=O)OC)C1c1cc(OC)c(OC)cc1OC	-9%	-2	0.63µM*	4.1µM*	-15	24%
COc1cc2cc(CN(CCCN3CCOCC3)C(=O)Nc3ccc(F)cc3)c(=O)[nH]c2cc1OC	.	12	.	40%	-21	13µM*
COc1cccc(CCNC(=O)C2CCCN(c3ncnc4c3nc3n4CCCCC3)C2)c1OC (stereo not given)	?	-3	?	9%	2	-11%
COc1cccc(/C=C2\NC(=O)NC2=O)c1O	.	24	.	0.93µM*	41*	76%
O=C(Cn1cncn1)NCc1cc(F)ccc1F	4%[46.1 µM]	1	25%[46.1 µM]	?	-6	27%
Cc1cc(NC(=O)c2n[nH]c(=O)c3ccccc23)ccc1Br	13%	-1	1%	?	17	25%
O=C(COC(=O)c1ccccc1C(=O)c1ccc(Cl)c([N+](=O)[O-])c1)NC1CCCCCC1	4.1µM*	-3	18µM*	-21%	-11	.
COc1ccc(C2NC(=O)c3ccccc3O2)c(OC)c1OC (stereo not given)	0%	-6	10%	11%	1	3%
COc1ccc(C(=O)Nc2ccc(C(=O)N3CCCC3)cc2)cc1[N+](=O)[O-]	2%	0	-3%	64%	12	?
COc1ccccc1CNC(=O)COC(=O)c1cc(C)oc1C	.	-2	.	-1%	-14	-5%
O=C(Cn1cc([N+](=O)[O-])cn1)N1CCCc2ccccc21	-2%[46.1 µM]	28	2%	i	53*	10%
CC(C)(C)N1C(=O)[C@H]2[C@@H](c3ccc(Br)cc3)N3C(=O)N(c4cccc(Cl)c4)C(=O)[C@@]3(Cc3ccccc3)[C@H]2C1=O	.	.	.	4.7µM*	.	3.3µM*
CCn1cc([N+](=O)[O-])c(C(=O)NCc2ccc(Cl)cc2)n1	.	-5	.	-1%	13	-9%

Compound activity deposited in PubChem BioAssay by National Center for Advancing Translational Sciences (NCATS).
